Shown is part of a subset that was picked to be rich in hits.
12-hLO inh: qHTS Assay for Inhibitors of 12-hLO (12-human lipoxygenase); purified 12-hLO, xylenol orange hydroperoxide absorbance; 150,000 compounds, 0.12% hits; AID 1452, 2008; Potency, µM (top dose mostly 57.1 µM), actives largely listed as inhibitors; also: nearly all actives have a fitted effect of over 55% in size
Target sequence (P18054 whole entry, looked up): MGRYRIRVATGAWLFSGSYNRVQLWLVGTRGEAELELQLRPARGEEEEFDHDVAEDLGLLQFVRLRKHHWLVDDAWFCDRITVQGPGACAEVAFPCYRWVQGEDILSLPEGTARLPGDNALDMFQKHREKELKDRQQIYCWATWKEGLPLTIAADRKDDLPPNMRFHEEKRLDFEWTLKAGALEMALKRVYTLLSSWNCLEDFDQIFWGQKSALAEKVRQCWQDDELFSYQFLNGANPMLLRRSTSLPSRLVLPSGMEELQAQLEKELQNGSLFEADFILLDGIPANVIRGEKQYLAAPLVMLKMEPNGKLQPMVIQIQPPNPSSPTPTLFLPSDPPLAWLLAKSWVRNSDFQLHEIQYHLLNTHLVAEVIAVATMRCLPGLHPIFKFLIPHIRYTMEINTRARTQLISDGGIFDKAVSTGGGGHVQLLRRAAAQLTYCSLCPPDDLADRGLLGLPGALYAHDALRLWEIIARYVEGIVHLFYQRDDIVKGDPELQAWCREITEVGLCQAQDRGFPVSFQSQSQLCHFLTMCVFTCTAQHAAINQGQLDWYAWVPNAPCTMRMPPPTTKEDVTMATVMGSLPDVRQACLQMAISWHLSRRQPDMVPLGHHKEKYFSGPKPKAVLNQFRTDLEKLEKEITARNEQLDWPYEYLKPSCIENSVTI
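Purified human 12hLO (150 nM final) was preincubated with compounds for 15 min at room temperature in 25 mM Hepes pH 7.0, 0.01% Triton X-100, then reacted with 40 uM arachidonic acid for 30 min. Hydroperoxide was detected with ferrous iron/xylenol orange.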
ALOX15B inhib: qHTS Assay for Inhibitors of 15-hLO-2 (15-human lipoxygenase 2); Polyunsaturated fatty acid lipoxygenase ALOX15B (Homo sapiens), O15296; purified 15hLO-2, xylenol orange hydroperoxide absorbance; Potency, µM (top dose mostly 57.1 µM), actives largely listed as inhibitors; 110,000 compounds, 0.56% hits; also: nearly all actives have a fitted effect of over 60% in size
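Screening format was qHTS against 50 nM purified 15hLO-2 in Hepes pH 7.5 with detergent. Activity follows hydroperoxide formation from 45 uM arachidonic acid, measured as 573:405 nm absorbance ratio of the ferric-xylenol orange complex.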
Each line names hits and unclear results; the compound was inactive in the other large screens. Calls follow the shape of the dose curve; as a rule, active = well fitted curve in the direction sought with a large enough effect; inconclusive = small, poorly fitted or top-dose-only effect, or another doubt; inactive = no such curve, though single readings can be large; an effect the other way counts as inactive or inconclusive.

Cn1cccc1C(=O)N1CCC[C@@]2(CCN(C(c3ccccc3)c3ccccc3)C2)C1	none
Cc1ccc(NC2CC(=O)N(c3ccc(N4CCCCC4)cc3)C2=O)cc1 (stereo not given)	none
CSCC[C@H](NC(=O)c1ccc(Cl)c(S(=O)(=O)N2CCCC2)c1)c1nc2ccccc2[nH]1	12-hLO inh 18µM
O=C(c1ccccc1)N1CCN(c2ccc(NCc3ccc4c(c3)OCO4)cc2)CC1	12-hLO inh inconclusive, ALOX15B inhib 20µM
O=C(Nc1ccc(Cl)cc1)c1cccs1	none
CC(C)[N+]1(C)[C@@H]2CC[C@H]1CC(OC(=O)[C@@H](CO)c1ccccc1)C2 (stereo not given in full)	none
Cc1ccc(/C=C2/SC(=S)N(CC(=O)Nc3ncc(Cc4ccc(C)cc4)s3)C2=O)cc1	ALOX15B inhib inconclusive
Oc1c(Cl)cc(Cl)c2c1NCCC2	12-hLO inh inconclusive, ALOX15B inhib 5µM
COC(=O)c1ccc(Sc2ccc(C)cc2)c(N)c1	none
C1CCCNCC1	none
Cn1cc(C=C2C(=O)Nc3cccnc32)c2ccccc21	none
O=C(NC(NC(=S)Nc1ccccc1)C(Cl)(Cl)Cl)c1cccc(Cl)c1 (stereo not given)	12-hLO inh inconclusive, ALOX15B inhib 25µM
C[C@@]12C=CC(=O)C=C1CC[C@@H]1[C@@H]2[C@H](O)C[C@]2(C)[C@@H]1CC[C@]2(O)C(=O)CO	none
COc1cc(Sc2ccc(C)cc2)c(OC)cc1N	ALOX15B inhib 10µM
CC(=O)[C@@H]1CC[C@@H]2[C@@H]3CC=C4C[C@H](OS(=O)(=O)O)CC[C@@]4(C)[C@H]3CC[C@]21C	none
CN1[C@@H]2CC[C@@H]1CC(OC(=O)[C@H](CO)c1ccccc1)C2 (stereo not given in full)	none
COc1ccc(N2C(=O)CC(Nc3ccc(C)cc3)C2=O)cc1 (stereo not given)	none
NCCNc1cccc2ccccc12	none
COC(=O)C1=C(C)NC(C)=C(C(=O)OCCCN2CCC(c3ccccc3)(c3ccccc3)CC2)[C@H]1c1cccc([N+](=O)[O-])c1	none
O=C(NCC1CC1)[C@H]1C[C@@H]1[C@H](NP(=O)(c1ccccc1)c1ccccc1)c1ccccc1	none
Cc1ccc(/C=C2\SC(=S)N(CC(=O)Nc3ncc(Cc4ccccc4Cl)s3)C2=O)cc1	ALOX15B inhib 13µM
CCC(=O)OC1(C)C(=O)C=C2C=C(CCCNC(=O)OC(C)(C)C)OC=C2C1=O (stereo not given)	none (no result: ALOX15B inhib)
O=C(NCc1nc2ccccc2[nH]1)c1ccc(Cl)c(S(=O)(=O)N2CCCC2)c1	none
COc1ccc(N2C(=O)CC(Nc3ccc(N4CCOCC4)cc3)C2=O)c(OC)c1 (stereo not given)	ALOX15B inhib 32µM
O=C(O)c1cc(NCc2ccc3c(c2)OCO3)ccc1N1CCOCC1	none
CO/N=C(\C(=O)N[C@@H]1C(=O)N2C(C(=O)O)=C(CSc3nc(=O)c(O)nn3C)CS[C@@H]12)c1csc(N)n1	none
COc1cc(N=c2ssnc2Cl)cc(OC)c1OC	12-hLO inh inconclusive, ALOX15B inhib 25µM
COC(=O)C1(C(=O)OC)C[C@H]2CON=C2[C@H]1c1ccccc1	none (no result: ALOX15B inhib)
C=CCOC(=O)c1cc(-c2ccc(/C=C3\C(=O)NC(=O)C(C#N)=C3C)o2)ccc1Cl	ALOX15B inhib 13µM
CCOC(=O)c1cc(-c2ccccc2)sc1NC(=O)C(C)(C)C	none
CCCOC(=O)c1cc(-c2ccc(C=O)o2)ccc1Cl	none (no result: ALOX15B inhib)
CCNc1ncc2nc(-c3ccc(Cl)cc3)c(=O)n(CCC#N)c2n1	none (no result: 12-hLO inh)
CC(Oc1ccc(Cl)cc1Cl)C(=O)Nc1ccncc1 (stereo not given)	none
CCCCS(=O)(=O)N1CCc2nc(-c3ccc(OC)cc3C)c3c(c2C1)CO[C@@H](c1ccccc1)C3	none (no result: ALOX15B inhib)
CN(C)c1ccc(N2C(=O)CC(Nc3ccc(N4CCOCC4)cc3)C2=O)cc1 (stereo not given)	none (no result: ALOX15B inhib)
C[C@H]1Cc2c(COc3ccccc3)nc3c(c2CO1)CN(C(=O)c1ccco1)CC3	none (no result: ALOX15B inhib)
N#Cc1ccc(N=c2ssnc2Cl)cc1	none (no result: ALOX15B inhib)
Cc1ccc(C(=O)NC(=S)Nc2ccccc2C(F)(F)F)cc1C	12-hLO inh 22µM, ALOX15B inhib 25µM
Cc1ccc(C(=O)N2CCN(c3ccc(NC(=S)NC(=O)Cc4ccccc4)cc3)CC2)cc1	12-hLO inh inconclusive, ALOX15B inhib 13µM
CC(C)C1COc2cc3oc(=O)ccc3cc2O1 (stereo not given)	none
COc1cccc(N2C(=O)CC(Nc3ccc(N4CCOCC4)cc3)C2=O)c1 (stereo not given)	12-hLO inh inconclusive, ALOX15B inhib 13µM
CCOC(=O)c1cc(-c2ccccc2)sc1NC(=S)Nc1cc(C)ccn1	ALOX15B inhib 10µM
O=C1CC(Nc2ccc(N3CCOCC3)cc2)C(=O)N1c1cccc(C(F)(F)F)c1 (stereo not given)	12-hLO inh inconclusive, ALOX15B inhib 20µM
CC(Oc1ccc(Cl)cc1Cl)C(=O)NC1=NN(c2ccccc2)C(=O)C1 (stereo not given)	12-hLO inh 8.9µM, ALOX15B inhib 7.9µM
CC[C@]12CCCN3CCc4c(n(c5ccccc45)C(=O)C1)[C@H]32	none
COc1ccc(-c2cc(C(=O)N/N=C/c3ccc(O)cc3)[nH]n2)cc1	none (no result: ALOX15B inhib)
N#CC1=C(N)SC(N)=C(C#N)C1c1ccc(C(F)(F)F)cc1	ALOX15B inhib 13µM
CS(=O)(=O)N1CCC2(CCN(c3ccccn3)CC2)CC1	none
COc1ccc(-n2c(=O)cnc3cnc(N(C)C)nc32)cc1	none (no result: 12-hLO inh)
CC(=O)N1CCN(c2ccc(NCc3ccc4c(c3)OCO4)cc2)CC1	12-hLO inh inconclusive, ALOX15B inhib 13µM
CCCCc1cc2c(cn1)=C(OC(=O)c1ccco1)C(C)(OC(=O)CC)C(=O)C=2 (stereo not given)	none (no result: ALOX15B inhib)
O=C(c1ccc2c(c1)OCO2)N1CCN(c2ccccc2)CC1	none
CCOc1ccc(C2C(C#N)=C(N)SC(N)=C2C#N)cc1OCC	ALOX15B inhib inconclusive
CCCCC(=O)NCCc1c(Cc2ccccc2)[nH]c2ccccc12	none
O=C(c1ccc(Cc2nc3ccccc3[nH]2)cc1)N1CCOCC1	none (no result: ALOX15B inhib)
Cc1cc(C(=O)Nc2ccccc2C(F)(F)F)no1	none
O=C(Nc1ccccc1)c1nnsc1S(=O)c1ccc(Cl)cc1 (stereo not given)	12-hLO inh inconclusive, ALOX15B inhib 1.3µM
Cc1cc(C)c(NC(=S)NC(NC(=O)c2ccccc2)C(Cl)(Cl)Cl)c(C)c1 (stereo not given)	none (no result: ALOX15B inhib)
Cc1ccc(C(=O)N2CCN(c3ccc(Cl)cc3)CC2)cc1	none
O=C1NCCCc2c1oc1ccc(O)cc21	ALOX15B inhib inconclusive
COc1cccc(Cn2c(=O)c(CCc3ccccc3)nc3cnc(OC)nc32)c1	none

From PubChem
